Calls of active or inactive are those of the source. The calls were made as follows: active = hit-call score of the fitted dose curve at least 0.9, where 1 is the maximum; inactive = score below 0.9.

As usually defined, the AC50 is the concentration at which the activity in the assay is half-maximal.

Read-out in test [1]: Interleukin-1 alpha (IL1a), IL1A (gene 3552)
Put plainly: BSK_KF3CT_IL1a: BioMAP Diversity Plus: KF3CT Assay for Interleukin-1 alpha (IL1a) Biomarker Activity (AID 2283070). Particulars: primary human keratinocytes with fibroblasts; actives raise or lower the signal. Put shortly:
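Human keratinocyte plus foreskin fibroblast primary co-culture, sampled 24 h after chemical dosing. IL-1a measured by ELISA; responses fitted bidirectionally against DMSO baseline (negative control), so gain or loss of signal both count.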

Read-out in test [2]: TIMP metallopeptidase inhibitor 2 (TIMP2), TIMP2 (gene 7077)
Kind of test: BSK_KF3CT_TIMP2: BioMAP Diversity Plus: KF3CT Assay for TIMP metallopeptidase inhibitor 2 (TIMP2) Biomarker Activity (AID 2283071). Particulars: primary human keratinocytes with fibroblasts; actives raise or lower the signal. Put shortly: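 Cells: human keratinocytes co-cultured with foreskin fibroblasts. Treat with chemical, 24 h. Measure TIMP-2 by ELISA; fit curves bidirectionally vs DMSO baseline.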

Read-out in test [3]: Transforming growth factor beta 1 (TGFb1), TGFB1 (gene 7040)
Put plainly: BSK_KF3CT_TGFb1: BioMAP Diversity Plus: KF3CT Assay for Transforming growth factor beta 1 (TGFb1) Biomarker Activity (AID 2283072). Particulars: primary human keratinocytes with fibroblasts; actives raise or lower the signal. Put shortly: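 Primary human skin cells (keratinocytes, foreskin fibroblasts) were co-cultured, exposed to test chemical and sampled at 24 h. TGF-b1 levels were measured by ELISA and fitted bidirectionally relative to DMSO.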

Read-out in test [4]: C-C motif chemokine 2 (Homo sapiens) (UniProt P13500)
Put plainly: BSK_KF3CT_MCP1: BioMAP Diversity Plus: KF3CT Assay for Monocyte Chemoattractant Protein 1 (MCP1/CCL2) Biomarker Activity (AID 2283073). Particulars: primary human keratinocytes with fibroblasts; actives raise or lower the signal. The procedure, abridged:
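ELISA read-out of MCP-1, 24 h post-dose, in primary human skin keratinocytes co-cultured with fibroblasts. Parallel SRB staining monitors cytotoxicity; changes fitted both directions relative to DMSO.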

Read-out in test [5]: Matrix Metallopeptidase 9 (MMP9), MMP9 (gene 4318)
Kind of test: BSK_KF3CT_MMP9: BioMAP Diversity Plus: KF3CT Assay for Matrix Metallopeptidase 9 (MMP9) Biomarker Activity (AID 2283074). Particulars: primary human keratinocytes with fibroblasts; actives raise or lower the signal. The procedure, abridged:
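Keratinocyte plus foreskin fibroblast human primary skin co-culture was dosed with chemical and MMP-9 was quantified by ELISA 24 h later. Bidirectional curve fitting used DMSO as negative control and activity baseline.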

Read-out in test [6]: urokinase plasminogen activator (uPA), PLAU (gene 5328)
Put plainly: BSK_KF3CT_uPA: BioMAP Diversity Plus: KF3CT Assay for urokinase plasminogen activator (uPA) Biomarker Activity (AID 2283075). Particulars: primary human keratinocytes with fibroblasts; actives raise or lower the signal. The procedure, abridged:
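Human keratinocyte plus foreskin fibroblast primary co-culture exposed to chemical for 24 h. uPA levels were quantified by ELISA, and activity was fitted bidirectionally against a DMSO negative-control baseline.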

Read-out in test [7]: CD40, CD40 (gene 958)
Kind of test: BSK_LPS_CD40: BioMAP Diversity Plus: LPS Assay for CD40 Biomarker Activity (AID 2283076). Particulars: primary human HUVEC with PBMC; actives raise or lower the signal. Put shortly:
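In the LPS system of human endothelial cells with peripheral blood mononuclear cells, CD40 levels were read by ELISA 24 h post-treatment. Signal changes in either direction were fitted against the DMSO baseline, with parallel SRB protein staining.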

Read-out in test [8]: E-selectin (Homo sapiens) (UniProt P16581)
Put plainly: BSK_LPS_Eselectin: BioMAP Diversity Plus: LPS Assay for Eselectin Biomarker Activity (AID 2283077). Particulars: primary human HUVEC with PBMC; actives raise or lower the signal. The procedure, abridged:
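E-selectin ELISA on LPS-stimulated endothelial cell/PBMC co-cultures, read 24 h post-treatment; gains and losses fitted against DMSO. Parallel SRB staining (0.1% SRB after 10% TCA fixation, 560 nm) flags overt cytotoxicity.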

Read-out in test [9]: Interleukin-8 (IL8), CXCL8 (gene 3576)
Put plainly: BSK_LPS_IL8: BioMAP Diversity Plus: LPS Assay for Interleukin-8 (IL8) Biomarker Activity (AID 2283078). Particulars: primary human HUVEC with PBMC; actives raise or lower the signal. The procedure, abridged: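 ELISA read-out of IL-8 after 24 h chemical treatment of LPS-activated endothelial/PBMC human primary co-cultures. Changes either up or down relative to DMSO; overt cytotoxicity checked by sulforhodamine B staining in parallel wells.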

Test [10] can be described thus: BSK_LPS_SRB: Viability Assessment in the BioMAP Diversity Plus: LPS Assay (AID 2283079).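 Also: total protein by sulforhodamine B absorbance as a cytotoxicity measure; measured one day after compound addition.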 Particulars: primary human HUVEC with PBMC. Put shortly: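 SRB viability endpoint: cells fixed with 10% TCA, stained with 0.1% SRB, read at 560 nm, 24 h post-dose. HUVEC/PBMC co-culture; signal change in either direction scored relative to DMSO.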
Read-out in test [11]: Interleukin-1 alpha (IL1a), IL1A (gene 3552)
Kind of test: BSK_LPS_IL1a: BioMAP Diversity Plus: LPS Assay for Interleukin-1 alpha (IL1a) Biomarker Activity (AID 2283080). Particulars: primary human HUVEC with PBMC; actives raise or lower the signal. The procedure, abridged: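 Readout is IL-1a level by ELISA, 24 h post-dose, fitted as gain or loss relative to DMSO. System: LPS-activated human primary co-culture of vascular endothelium and peripheral blood mononuclear cells, with parallel SRB total-protein cytotoxicity.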

Read-out in test [12]: Monocyte Chemoattractant Protein-1 (MCP1), CCL2 (gene 6347)
Put plainly: BSK_LPS_MCP1: BioMAP Diversity Plus: LPS Assay for Monocyte Chemoattractant Protein-1 (MCP1) Biomarker Activity (AID 2283081). Particulars: primary human HUVEC with PBMC; actives raise or lower the signal. Put shortly:
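Secreted MCP-1 read by ELISA at 24 h post-dosing in an LPS-activated co-culture of endothelial cells with peripheral blood mononuclear cells. Fits run in both directions, DMSO as baseline; parallel SRB staining tracks overt cytotoxicity.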

Test [13] can be described thus: BSK_LPS_PGE2: BioMAP Diversity Plus: LPS Assay for Prostaglandin E2 (PGE2) Biomarker Activity (AID 2283082). Particulars: primary human HUVEC with PBMC; actives raise or lower the signal. The procedure, abridged: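 LPS-activated HUVEC/PBMC co-culture; cmpd dosed, 24 h; PGE2 by ELISA; bidirectional fit vs DMSO; SRB (0.1%, TCA-fixed, 560 nm) in parallel plates for overt cytotox.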

Read-out in test [14]: Macrophage colony-stimulating factor (MCSF), CSF1 (gene 1435)
Put plainly: BSK_LPS_MCSF: BioMAP Diversity Plus: LPS Assay for Macrophage colony-stimulating factor (MCSF) Biomarker Activity (AID 2283083). Particulars: primary human HUVEC with PBMC; actives raise or lower the signal. Put shortly:
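Bidirectional fitting against DMSO was applied to M-CSF levels read by ELISA at 24 h post-dose. The system pairs human umbilical vein endothelium with peripheral blood mononuclear cells; parallel SRB staining tracked cytotoxicity.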

Read-out in test [15]: Tissue Factor, F3 (gene 2152)
Put plainly: BSK_LPS_TissueFactor: BioMAP Diversity Plus: LPS Assay for Tissue Factor Biomarker Activity (AID 2283084). Particulars: primary human HUVEC with PBMC; actives raise or lower the signal. Put shortly:
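Compound was added to an endothelial cell/PBMC co-culture, and after 24 h tissue factor (CD142) was read by ELISA. Gain or loss of signal was fitted against a DMSO baseline, and parallel SRB staining (560 nm) tracked overt cytotoxicity.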

Read-out in test [16]: Tumor necrosis factor (Homo sapiens) (UniProt P01375)
Put plainly: BSK_LPS_TNFa: BioMAP Diversity Plus: LPS Assay for Tumour Necrosis Factor alpha (TNFa) Biomarker Activity (AID 2283085). Particulars: primary human HUVEC with PBMC; actives raise or lower the signal. Put shortly: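 Read-out is ELISA of TNFa in primary human endothelial cell–PBMC co-cultures at 24 h after compound. Activity in either direction was fitted against DMSO.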

Read-out in test [17]: Vascular cell adhesion molecule 1 (VCAM1), VCAM1 (gene 7412)
Put plainly: BSK_LPS_VCAM1: BioMAP Diversity Plus: LPS Assay for Vascular cell adhesion molecule 1 (VCAM1) Biomarker Activity (AID 2283086). Particulars: primary human HUVEC with PBMC; actives raise or lower the signal. Put shortly:
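HUVEC + PBMC co-culture, LPS system; compound 24 h; VCAM-1 by ELISA; bidirectional fit vs DMSO control; parallel SRB (0.1%, TCA-fixed, 560 nm) for cytotoxicity.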

Read-out in test [18]: CD38, CD38 (gene 952)
Kind of test: BSK_SAg_CD38: BioMAP Diversity Plus: SAg Assay for CD38 Biomarker Activity (AID 2283087). Particulars: primary human HUVEC with PBMC; actives raise or lower the signal. The procedure, abridged: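 Human HUVEC plus PBMC co-culture stimulated with superantigen; CD38 measured by ELISA 24 h after chemical dosing. Fluorescence read-out, bidirectional fit against DMSO; cytotoxicity tracked in parallel by SRB and Alamar Blue.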

Read-out in test [19]: CD40, CD40 (gene 958)
Kind of test: BSK_SAg_CD40: BioMAP Diversity Plus: SAg Assay for CD40 Biomarker Activity (AID 2283088). Particulars: primary human HUVEC with PBMC; actives raise or lower the signal. Put shortly:
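CD40 is measured by fluorescence ELISA in an endothelial/PBMC primary human co-culture at 24 h post-dose. Fitting is bidirectional, DMSO baseline. Parallel SRB staining (560 nm) flags cytotoxicity.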

Read-out in test [20]: CD69, CD69 (gene 969)
Kind of test: BSK_SAg_CD69: BioMAP Diversity Plus: SAg Assay for CD69 Biomarker Activity (AID 2283089).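 As to AC50: cell surface CD69 protein quantified by ELISA with fluorescence detection.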 Particulars: primary human HUVEC with PBMC; actives raise or lower the signal. The procedure, abridged:
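ELISA, fluorescence read-out: CD69 on human umbilical vein endothelial cell + PBMC co-culture, 24 h post-dosing. Gain or loss of signal fitted bidirectionally against DMSO baseline.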

Tumor necrosis factor (Homo sapiens), sequence (P01375 whole entry, looked up): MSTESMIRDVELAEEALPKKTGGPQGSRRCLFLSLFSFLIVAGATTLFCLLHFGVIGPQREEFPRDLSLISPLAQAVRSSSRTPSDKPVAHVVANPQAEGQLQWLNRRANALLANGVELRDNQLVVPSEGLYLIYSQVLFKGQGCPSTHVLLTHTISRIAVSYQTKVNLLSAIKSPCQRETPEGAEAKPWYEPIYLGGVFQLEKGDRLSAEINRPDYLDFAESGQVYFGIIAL
E-selectin (Homo sapiens), sequence (P16581 whole entry, looked up): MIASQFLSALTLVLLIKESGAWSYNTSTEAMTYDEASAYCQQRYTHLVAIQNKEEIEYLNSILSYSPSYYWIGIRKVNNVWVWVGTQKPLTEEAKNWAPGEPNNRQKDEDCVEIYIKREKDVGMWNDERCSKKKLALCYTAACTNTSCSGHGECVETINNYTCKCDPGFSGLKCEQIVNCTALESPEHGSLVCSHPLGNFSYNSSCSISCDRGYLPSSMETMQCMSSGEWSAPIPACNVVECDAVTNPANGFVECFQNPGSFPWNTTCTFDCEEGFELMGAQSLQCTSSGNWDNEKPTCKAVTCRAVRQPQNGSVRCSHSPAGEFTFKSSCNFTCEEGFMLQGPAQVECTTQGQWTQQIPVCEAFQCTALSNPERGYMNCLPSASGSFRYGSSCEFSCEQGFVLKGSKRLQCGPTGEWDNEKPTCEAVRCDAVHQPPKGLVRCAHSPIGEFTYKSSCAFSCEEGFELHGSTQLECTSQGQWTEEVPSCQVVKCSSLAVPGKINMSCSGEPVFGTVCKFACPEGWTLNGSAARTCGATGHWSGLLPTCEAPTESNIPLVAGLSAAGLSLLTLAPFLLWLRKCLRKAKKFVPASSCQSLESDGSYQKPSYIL

Take `COC(OC)(C(=O)c1ccccc1)c1ccccc1`: the result in [1], in test [2], in test [3], in test [4], in test [5] and in test [6] was inactive. In addition, the result in test [7], in test [8], in test [10], in test [12], in test [13] and in test [14] was inactive. Moreover, the outcome in test [15], in test [16], in test [17], in [18], in test [19] and in test [20] was inactive. For the same compound, the concentration at half-maximal activity (AC50) was 0.016 µM (active) in [9] and 0.0387 µM (active) in test [11].
In the case of `CC1=CC=C(C(C)C)CC1`, the result in test [1], in test [2], in test [3], in test [4], in test [5] and in test [6] was inactive. In addition, the outcome in test [7], in test [9], in [10], in test [11], in test [12] and in [13] was inactive. The outcome in test [14], in test [15], in test [16], in test [17], in test [18] and in test [19] was inactive. In addition, the result in test [20] was inactive.
Regarding `O=C(Oc1ccccc1)c1ccccc1C(=O)Oc1ccccc1`, the outcome in [1], in test [2], in test [3], in test [4], in [5] and in test [7] was inactive. Also, the result in test [9], in test [10], in test [13], in test [14], in [15] and in test [16] was inactive. The result in test [17] was inactive. For the same compound, the AC50 is 29.7 µM (active) in test [18] and 24.1 µM (active) in [20].
